Bioassay records deposited in PubChem by National Center for Advancing Translational Sciences (NCATS).
Pf growth 96h: P. falciparum growth inhibition at 96 hours. P. falciparum luciferase reporter growth, 96 h. Potency, µM (doses to about 28.7 µM), most hits filed as inhibitors. 320,000 tested, 6.9% active
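Cell-based qHTS: luciferase-tagged P. falciparum in erythrocytes (2% hematocrit, 0.05% parasitemia final) incubated with compounds for 96 hours, 37 C, 5% CO2; luciferase detection reagent then added and luminescence measured.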
Pf growth 48h: P. falciparum growth inhibition at 48 hours (one generation). P. falciparum luciferase growth in erythrocytes, 48 h. Potency, µM (top dose mostly 28.7 µM), most hits filed as inhibitors. 310,000 tested, 5.9% active. AID 504832
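Erythrocytes infected with P. falciparum carrying an integrated firefly luciferase reporter (2% hematocrit, 0.1% parasitemia final) were exposed to compounds in RPMI 1640 with 0.5% Albumax at 37 C, 5% CO2. Growth inhibition was scored as reduced luminescence.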
Shiga inhibitor: blocks Shiga toxin action in Vero cells; Vero cells, Shiga toxin protein synthesis inhibition reporter; inhibition, % at 38.7 µM; 290,000 tested, 9.2% active; AID 2315; in the data active = inhibition mostly above about 28%, no sharp cut-off; inactive = mostly below about 43%
HCMV inh: blocks human cytomegalovirus replication | HFF cells, HCMV-luciferase reporter, 72 h; active compounds read low | activity change, negative = inhibition, % at 57.5 µM | 410,000 tested, 4.5% active; in the data active = activity change below about -60%; inconclusive = no clear call, values can overlap the other calls; inactive = above about -39%
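Compounds were evaluated in HFFs infected with an HCMV luciferase reporter virus (MOI 1 PFU/cell). Luciferase in lysates collected 72 h post infection served as the replication measure.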
HCV inh: HCV inhibition; Huh7.5.1 HCVcc-Cre infection, luciferase reporter, 44 h; Potency, µM (highest dose often 41.8 µM), most hits filed as inhibitors; 340,000 tested, 3.4% active
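A cell-based infection assay in which seeded cells (1,000 per well) receive test compound after 4 h, are inoculated with HCVcc-Cre at approximately 0.5 moi, and are incubated 44 h before luminescence detection.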
Cycloheximide cs: counter-screen for Shiga toxin inhibitors: cycloheximide protein synthesis inhibition; max response, %; AID 2314; cell reporter, cycloheximide protein synthesis inhibition counterscreen; 300,000 tested, 12% active; in the data active = max response mostly above about 13%, no sharp cut-off; inactive = mostly below about 14%; also: read at 38.3 µM for the half of the compounds with a filed dose
Hits are given with their value; ! = not confirmed by another sample. Shown are actives, neighbours in structure and some others; about 21% of the full set was active somewhere. Unless noted, calls follow the shape of the dose curve; as a rule, active = well fitted inhibition curve with a large enough effect; inconclusive = small, poorly fitted or top-dose-only effect, or another doubt; inactive = no such curve, though single readings can be large or run the other way.

Screening O=C(O)c1cccc(NC(=S)NC(=O)c2ccc3ccccc3c2)c1 returned Pf growth 96h inconclusive, Pf growth 48h inactive, Shiga inhibitor 71, HCMV inh inactive, HCV inh inactive and Cycloheximide cs 42.
O=C(Nc1ccccc1Cl)c1cc(C2CCCN(C(=O)c3cccs3)C2)on1 (stereo unspecified) was read as HCMV inh inactive.
Screening COC(=O)c1ccc(C(=O)OC)c(NC(=O)c2ccc(-c3ccccc3)s2)c1 returned HCMV inh inactive.
`Cc1ccc(C(C)C)c(OCC(=O)N2CCC(c3nc4ccccc4o3)CC2)c1` gave HCMV inh inactive.
COCCCNC(=O)COc1ccc(Cl)c(C)c1 was read as Pf growth 96h inactive, Pf growth 48h inactive, Shiga inhibitor inactive, HCMV inh inactive, HCV inh inactive and Cycloheximide cs 17.8.
For COc1ccc(OC)c(S(=O)(=O)Nc2ccc(OCC(=O)O)cc2)c1 the results were Pf growth 96h inconclusive, Shiga inhibitor inactive, HCMV inh inconclusive, HCV inh inactive and Cycloheximide cs inactive.
For COc1ccc(Cn2c(=O)[nH]c3cc(C(=O)NC4CCN(Cc5ccccc5)CC4)ccc32)cc1 the results were Pf growth 96h inconclusive, Pf growth 48h inconclusive, Shiga inhibitor inactive, HCMV inh inactive, HCV inh 10µM and Cycloheximide cs inactive.
Screening O=C(Nc1ccc(N2CCN(C(=O)c3cccs3)CC2)cc1)c1ccccc1F returned Pf growth 96h inactive, Pf growth 48h inconclusive, Shiga inhibitor inactive, HCMV inh inactive, HCV inh inactive and Cycloheximide cs inactive.
`CCc1ccc(/C=C2\SC(=S)N(CCCC(=O)Nc3ccccc3C(=O)O)C2=O)cc1` gave Pf growth 96h 16.5µM, Pf growth 48h inactive, Shiga inhibitor inactive, HCMV inh active, HCV inh inactive and Cycloheximide cs inactive.
Screening O=C(Nc1cccnc1)c1ccco1 returned Pf growth 96h inactive, Shiga inhibitor inactive, HCMV inh -82, HCV inh inactive and Cycloheximide cs inactive.
Screening CC(C)(C)C1CCC(C(=O)OCC(=O)N2CCN(C(=O)c3ccco3)CC2)CC1 (stereo unspecified) returned Pf growth 96h inactive, Pf growth 48h inactive, Shiga inhibitor inactive, HCMV inh inactive, HCV inh inactive and Cycloheximide cs inactive.
CNC(=O)NC(=O)C(NC1CCCc2ccccc21)c1ccccc1 (stereo unspecified) was read as Pf growth 96h inconclusive, Pf growth 48h inconclusive, Shiga inhibitor inactive, HCMV inh inactive, HCV inh inactive and Cycloheximide cs inactive.
`COc1ccc(/C=C/c2nc(C#N)c(N3CCCCC3)o2)cc1OC` gave HCMV inh inactive.
Screening Cc1ccc(-c2csc3nc(-c4ccncc4)[nH]c(=O)c23)cc1 returned Pf growth 96h inactive, Pf growth 48h inactive, Shiga inhibitor inactive, HCMV inh inactive, HCV inh 5.6µM and Cycloheximide cs inactive.
Screening Cc1cccc2nc(COc3ccc4ccccc4c3Br)cn12 returned Pf growth 96h inactive, Pf growth 48h inactive, Shiga inhibitor 48, HCMV inh inactive, HCV inh inactive and Cycloheximide cs 46.
`COC(=O)c1ccc(S(=O)(=O)N2CCN(C(c3ccccc3)c3ccccc3)CC2)n1C` gave Pf growth 96h inconclusive, Pf growth 48h 10µM, Shiga inhibitor inactive, HCMV inh inactive, HCV inh inactive and Cycloheximide cs inactive.
Screening O=C(CSc1nnc(-c2ccccc2O)o1)N1CCCCC1 returned Pf growth 96h inconclusive, Pf growth 48h inactive, Shiga inhibitor 41.6, HCMV inh inactive, HCV inh inactive and Cycloheximide cs 28.3.
Screening COc1ccc(/C=C/C(=O)O/N=C(\N)c2cccnc2)cc1OC returned Pf growth 96h inconclusive, Pf growth 48h inconclusive, Shiga inhibitor inactive, HCMV inh inactive, HCV inh inactive and Cycloheximide cs 28.6.
`Cn1c(Cn2cnc3ccccc32)nc2ccccc21` gave Pf growth 48h inactive, Shiga inhibitor inactive, HCMV inh inactive, HCV inh inactive and Cycloheximide cs inactive.
